# Measurements: PubChem BioAssay (NCI)
# About 83,000 compounds went through this panel and 20% of them were active in at least one assay; those are over-represented in the sample as a whole.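 Values shown are percent growth following 48 h exposure of cells in 96-well plates to a single concentration of compound; below 10 was considered active.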 Activity calls are given as the source filed them.
# Tested on: NCI-H522 lung
# Test: NCI-60 one-dose screen, 48 h (100 = growth as untreated, 0 = no growth, -100 = all killed)
# Details: 10 µM
# Protocol: Growth inhibition of the NCI-H522 human Non-Small Cell Lung tumor cell line is measured as a screen for anti-cancer activity. Cells are grown in 96 well plates and exposed to the test compound for 48 hours. Compounds are tested at a single concentration, which is 10^-5 M for most compounds. The reported endpoint is percent growth (GI% or GIPRCNT), where numbers from 0 - 100% represent growth inhibition, and numbers from -100% - 0 represent cell death. For example, a value of 40 represents 60% growth inhibition. A value of 0 means no net growth occurred over the course of the experiment. A value of -40 indicates 40% of cells at the beginning of the experiment died by the end of the experiment. A value of -100 means all cells are dead at the end of the experiment.
# NCI-60 Human Tumor Cell Lines Screen was performed using the standard one-dose NCI protocol, which is described in more detail at https://dtp.cancer.gov/discovery_development/nci-60/default.htm.
# Compounds with GIPRCNT values below 10 were considered active. Activity score was based on GIPRCNT using the following formula: […]
# Score is 0 for GIPRCNT values of 100 or above, 50 for GIPRCNT values of 0, and 100 for GIPRCNT values of -100.
row,Structure (SMILES),growth
1,O=C(COc1ccc(/C=C2\Oc3ccc4ccccc4c3C2=O)cc1)c1ccc(Cl)cc1,61.9% (inactive)
2,CCOc1nc(-c2ccco2)n2nc(-c3ccco3)cc2n1,99.1% (inactive)
3,CC(=O)c1ccccc1NC(=O)C(C)(c1ccccc1)c1ccccc1,77.3% (inactive)
4,NC(=O)c1cc(Br)cc(Br)c1NS(=O)(=O)c1ccccc1,100% (inactive)
5,C[C@H]1C(=O)N2c3ccccc3[C@@]3(O)C[C@@H](n4cnc5ccccc5c4=O)C(=O)N1[C@@H]23,92.5% (inactive)
6,CC(NC(N)=S)c1ccccc1 (stereo not given),102% (inactive)
7,Cc1ccc(C(NC(=O)c2ccccc2)c2ccc3cccnc3c2O)cc1 (stereo not given),-5.42% (active)
8,COc1ccc2cc(-c3nc4ccccc4[nH]3)c(=O)oc2c1,88.7% (inactive)
9,CCCCN1c2nc3ccccc3cc2Sc2cc3ccccc3nc21,92.8% (inactive)
10,CCSc1nc(-c2ccco2)n2nc(-c3ccco3)cc2n1,101% (inactive)
11,Cc1cc(Cl)ccc1Nc1nc(C(F)(F)F)ccc1C(=O)N/N=C/c1ccc(Cl)cc1,-17.6% (active)
12,O=C(COc1ccc(/C=C2\Oc3ccc4ccccc4c3C2=O)cc1)c1ccc([N+](=O)[O-])cc1,49% (inactive)
13,CSc1nc2nc3c(c(-c4ccc(C)cc4)c2c(=O)[nH]1)CN(C)C/C3=C\c1ccc(C)cc1,93.2% (inactive)
14,NC(=O)NS(=O)(=O)c1ccc(N2N=C(C(F)(F)F)CC2c2cc(C(F)(F)F)cc(C(F)(F)F)c2)cc1 (stereo not given),38.4% (inactive)
15,CC(C)=CCNc1ncnc2c1ncn2C1OC(COP(=O)(O)O)C(O)C1O (stereo not given),9.55% (active)
16,CC(=O)Nc1cc(C(c2ccccc2)c2ccccc2)cc(C(c2ccccc2)c2ccccc2)c1C,45.6% (inactive)
17,CC(C)CC1NC(=O)C(CCCN)NC(=O)C(C(C)C)NC(=O)C2CCCN2C(=O)C(Cc2ccccc2)NC(=O)C(CC(C)C)NC(=O)C(CCCN)NC(=O)C(C(C)C)NC(=O)C2CCCN2C(=O)C(Cc2ccccc2)NC1=O (stereo not given),-80.7% (active)
18,CC[C@H]1CN2CCc3cc(OC)c(OC)cc3C2C[C@@H]1CC1NCCc2cc(OC)c(OC)cc21 (stereo not given in full),-71.2% (active)
19,N=C1c2nc3n(c2C(=O)c2nc4n(c21)CCCCC4)CCCCC3,90.9% (inactive)
20,CC(=O)N1N=C(c2ccc(Nc3ccnc4cc(Cl)ccc34)cc2)CC1c1ccc(Cl)cc1 (stereo not given),24% (inactive)

row,Structure (SMILES),growth
1,Nc1ccn(C2O[C@H](CO)[C@@H](O)[C@@H]2O)c(=O)n1 (stereo not given in full),68.1% (inactive)
2,CCOC(=O)Nc1cc(-c2ccc(C)c(NS(C)(=O)=O)c2)nn2c(C)nnc12,-11.8% (active)
3,BrC1CC(Br)c2c1c1c(c3c2C(Br)CC3Br)C(Br)CC1Br (stereo not given),84.4% (inactive)
4,O=C(O)C1CCN(S(=O)(=O)c2ccc(-c3ccccc3)cc2)CC1,92.9% (inactive)
5,COc1cc(/C=C2\SC(N3CCCCC3)=NC2=O)ccc1OCCCCCCOc1ccc(/C=C2\SC(N3CCCCC3)=NC2=O)cc1OC,-11.5% (active)
6,NS(=O)(=O)c1cc(C2(O)NC(=O)c3ccccc32)ccc1Cl (stereo not given),99.5% (inactive)
7,O[N+]1=CC=CCC1=S.On1ccccc1=S.[Zn],-92.4% (active)
8,O=CN1N=C(c2ccc(Nc3ccnc4cc(Cl)ccc34)cc2)CC1c1ccc(Cl)cc1 (stereo not given),26.9% (inactive)
9,COc1cc(OC)c2c(c1Cl)O[C@]1(C2=O)C(OCc2ccccc2)=CC(=O)C[C@H]1C,-24.7% (active)
10,CC(=O)Nc1ccc(C(=O)COc2cccc(/C=C3\CCc4ccccc4C3=O)c2)cc1,63.1% (inactive)
11,Cn1ccnc1C(=O)/C=C/c1ccc(C(=O)Nc2nc3ccccc3[nH]2)cc1,58.6% (inactive)
12,CC12CCC3C(=CCc4cc(O)ccc43)C1CCC2=O (stereo not given),97% (inactive)
13,O=C(O)c1ccc(CNS(=O)(=O)c2ccc3ccccc3c2)cc1,104% (inactive)
14,Oc1ccccc1/C=N/N1CCCCCC1,104% (inactive)
15,Cc1cc2ccccn2c1C(=O)c1ccc(C(=O)c2ccccc2)cc1,79.7% (inactive)
16,Nc1nc(SCc2cccnc2)c2ncn(C3OC(CO)C(O)C3O)c2n1 (stereo not given),102% (inactive)
17,Nc1ccc(Oc2c(F)c(F)c(Oc3ccc(N)cc3)c(F)c2F)cc1,90.4% (inactive)
18,CCCCc1ccc(C(N)=O)nc1,85.3% (inactive)
19,C#C[C@]1(O)CCC2C3CCc4cc(O)ccc4C3CC[C@@]21C (stereo not given in full),10.6% (inactive)
20,CN1CCN(CCCOc2ccc3ncnc(Nc4ccc(OCc5cccc(F)c5)c(Cl)c4)c3c2)CC1,-43.4% (active)
